PubChem BioAssay (Tox21)
Records with an inconclusive call do not appear. A call without a number means that no potency is given here. Activity calls are given as the source filed them. Calls come from the whole dose curve; as a rule, active = well fitted activation curve with a large enough effect in the signal ratio in the repeat runs (not every such curve was filed as active); inconclusive = weak or mixed curves; inactive = flat fitted curve, though single readings scatter; the % refers to the signal ratio.

Assay: qHTS assay to identify small molecule agonists of the TGF-beta/Smad signaling pathway (AID 1346859)
Details: SBE-bla HEK293T, TGF-beta/Smad beta-lactamase reporter, 5 h; series mostly up to 76.8 µM
From the text: U.S. Tox21 Program National Center for Advancing Translational Sciences [NCATS] NIH Chemical Genomics Center [NCGC] U.S. Environmental Protection Agency [EPA] National Institutes of Environmental Health Sciences [NIEHS] National Toxicology Program [NTP] U.S. Food and Drug Administration [FDA] Tox21 Assay Overview: Transforming growth factor beta (TGF-beta) superfamily consists of a large number of structurally related dimeric proteins that act as hormones or local mediators in regulating a wide range of biological functions. This superfamily includes TGF-betas themselves, the bone morphogenetic proteins (BMPs) and the activins. These ligands induce oligomerization of serine/threonine receptor kinases and phosphorylate the cytoplasmic signaling molecules of Smad protein family. CellSensor SBE-bla HEK 293T cell line (Life Technologies, Carlsbad, CA), responsive to TGF-beta was used to screen Tox21 10K compound library for identification of agonists/antagonists of the Smad signaling pathway. This cell line contains a beta-lactamase reporter gene under control of the Smad binding element (SBE) stably integrated into HEK 293T cells.
Tox21 Assay Protocol Summary: SBE-bla HEK 293T cells were dispensed at 4,000/well in 6 uL of assay medium into black wall/clear-bottom 1536-well plates using a Multidrop Combi (ThermoFisher Scientific, Waltham, MA) dispenser. After the assay plates were incubated at 37 C and 5% CO2 for an overnight, 23 nL of compounds dissolved in DMSO, positive controls or DMSO only was transferred to the assay plate by a Pintool station (Kalypsys, San Diego, CA). The assay plates were incubated at 37 C and 5% CO2 for 5 hr. One uL of LiveBLAzer B/G FRET substrate (Life Technologies) was added using a Flying Reagent Dispenser (Aurora Discovery, San Diego, CA) and the plates were incubated at room temperature for 2 hr. Fluorescence intensity (405 nm excitation, 460 nm and 530 nm emissions) was measured using an Envision plate reader (PerkinElmer, Shelton, CT).

Structure (SMILES) | Potency
COc1c(Cl)ccc(Cl)c1C(=O)O | inactive
Cc1ccccc1Cl | inactive
CC/C(C)=N/O | inactive
CC(=O)C(C)C | inactive
CC(C)c1ccc(C(C)C)cc1 | inactive
CCCOC(=O)NCCCN(C)C | inactive
CC(C)=CCC/C(C)=C/C=O | inactive
c1cnc2c(c1)ccc1cccnc12 | inactive
NC(N)=S | inactive
CC(=O)OCCC(C)C | inactive
C[n+]1ccn(CCO)c1 | inactive
O=C1OC(=O)c2c(Cl)c(Cl)c(Cl)c(Cl)c21 | inactive
O=C(O)Cc1c[nH]c2ccccc12 | inactive
Nc1cccc(N)n1 | inactive
COC(=O)OC | inactive
CCCCCCCC(=O)O | inactive
CCCOCC(C)O (stereo not given) | inactive
COc1ccc([C@@H]2CC(=O)c3c(O)cc(O[C@@H]4O[C@H](CO[C@@H]5O[C@@H](C)[C@H](O)[C@@H](O)[C@H]5O)[C@@H](O)[C@H](O)[C@H]4O)cc3O2)cc1OC | inactive
C1CCCNCC1 | inactive
O=Cc1ccc(CO)o1 | inactive

Structure (SMILES) | Potency
C=C1C[C@]23C[C@@]1(O)CC[C@H]2[C@@]12C=C[C@H](O)[C@@](C)(C(=O)O1)[C@H]2[C@@H]3C(=O)O | inactive
CCCN(CCC)C(=O)SCC | inactive
Cc1ccc(Cl)cc1 | inactive
CN1CCCC1=O | inactive
O=C1O[C@H]([C@H](O)CO)C(O)=C1O | inactive
COc1cc(NC(=O)CC(C)=O)c(OC)cc1Cl | inactive
COc1ccc(N)c(OC)c1 | inactive
COc1c2ccoc2cc2oc(=O)ccc12 | inactive
CC(COCC(C)OC(=O)c1ccccc1)OC(=O)c1ccccc1 (stereo not given) | inactive
CCOC(=O)c1ccc(O)cc1 | inactive
COC(=O)/C=C\C(=O)OC | inactive
CC(O)CNCC(C)O (stereo not given) | inactive
Cc1ccc(C(C)C)cc1 | inactive
CC(C)(C)NC[C@H](O)COc1nsnc1N1CCOCC1 | inactive
CN1Cc2c(N)cccc2C(c2ccccc2)C1 (stereo not given) | inactive
CN=C(NC#N)NCCSCc1nc[nH]c1C | inactive
OCCOCCOCCOCCOCCO | inactive
O=[N+]([O-])c1cc(C(F)(F)F)ccc1Cl | inactive
Cc1ccc(C)c(S(=O)(=O)O)c1 | inactive
C=C(CC(=O)O)C(=O)O | inactive
